From PubChem BioAssay AID623911 (Vanderbilt High Throughput Screening Facility, 2012)
Among all 2,100 compounds or so, about 770 (37%) were called active. The list shows a part of the results. Unmarked numbers belong to inactive results.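 The calls were made as follows: active = by-eye trace score of 1 for enhancers or -1 for inhibitors, so actives lie on both sides (some results past the limit were not filed as active); inactive = score 0, or 3 fluorescent, or 4 baseline rise.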

Target: G protein-activated inward rectifier potassium channel 2 (Homo sapiens) + G protein-activated inward rectifier potassium channel 1 (Homo sapiens) (UniProt P48051+P48549)
Sequence (P48051 whole entry, looked up): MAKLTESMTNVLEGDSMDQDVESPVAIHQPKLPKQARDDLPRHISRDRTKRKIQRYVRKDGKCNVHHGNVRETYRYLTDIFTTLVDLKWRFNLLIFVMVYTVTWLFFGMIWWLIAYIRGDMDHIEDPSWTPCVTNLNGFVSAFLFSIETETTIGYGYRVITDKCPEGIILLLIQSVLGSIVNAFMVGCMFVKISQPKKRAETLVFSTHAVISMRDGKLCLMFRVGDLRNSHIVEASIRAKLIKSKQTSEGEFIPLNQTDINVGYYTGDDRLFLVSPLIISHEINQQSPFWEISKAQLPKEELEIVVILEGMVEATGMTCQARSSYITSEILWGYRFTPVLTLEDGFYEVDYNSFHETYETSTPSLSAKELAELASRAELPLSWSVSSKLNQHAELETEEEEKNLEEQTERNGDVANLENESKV
Sequence (P48549 whole entry, looked up): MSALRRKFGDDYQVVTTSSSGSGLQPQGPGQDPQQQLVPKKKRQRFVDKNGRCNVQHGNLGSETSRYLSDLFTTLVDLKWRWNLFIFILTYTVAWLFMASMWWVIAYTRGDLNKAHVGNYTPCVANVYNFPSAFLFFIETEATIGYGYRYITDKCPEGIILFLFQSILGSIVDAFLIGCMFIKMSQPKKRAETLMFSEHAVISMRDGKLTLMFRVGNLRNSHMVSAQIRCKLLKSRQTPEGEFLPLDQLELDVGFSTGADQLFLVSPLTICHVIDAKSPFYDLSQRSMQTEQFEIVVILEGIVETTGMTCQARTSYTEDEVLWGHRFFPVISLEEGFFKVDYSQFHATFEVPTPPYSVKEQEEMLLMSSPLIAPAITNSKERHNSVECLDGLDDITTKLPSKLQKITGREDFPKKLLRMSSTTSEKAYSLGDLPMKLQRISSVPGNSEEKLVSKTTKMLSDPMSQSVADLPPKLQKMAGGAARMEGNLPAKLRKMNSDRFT
Experiment: GIRK1/2 thallium flux modulators, retest, confirmation, cell-based, HEK293 rmGlu8/hGIRK1/2, FluoZin-2 (AID 623911)
Conditions: HEK293 rmGlu8/hGIRK1/2, thallium flux FluoZin-2; actives lie on both sides; glutamate co-added at its EC20 level

Compound | manual score
CSC(=O)NC12CC3CC(CC(C)(C3)C1)C2 | 0
COC(=O)c1ccc(NC(=S)NC(=O)c2cc(-c3ccccc3)nc3ccccc23)cc1 | 0
Cc1cccc(/C=C/C(=O)c2cc(Br)ccc(=O)c2O)c1 | 1 (active)
COc1cc(CNCCc2c[nH]c3ccccc23)ccc1OCc1ccc(F)cc1 | -1 (active)
CCC1CCCCN1C(=O)c1cc2cc(Br)ccc2oc1=O (stereo not drawn) | 0
CC1(C)CC(=O)C2=C(C1)N(c1ccccc1)C(N)=C(C#N)C2c1ccsc1 (stereo not drawn) | -1 (active)
S=c1[nH]nc(-c2ccco2)n1/N=C/c1cccc(Cl)c1Cl | 0
Cc1ccnc(NC(=S)NC(=O)c2cccs2)c1 | 1 (active)
Fc1ccc(NC(=S)NN=C2CCCCCC2)cc1 | 0
CCc1nc(N2CCOCC2)c(C#N)c2c1CCCC2 | 0
CCCCn1nnc(NC(=S)NC(=O)c2ccc(-c3cccc(Cl)c3Cl)o2)n1 | 0.5
COC(=O)Cn1c(CN2CCc3ccccc3C2)nc2c1c(=O)n(C)c(=O)n2C | 0
CCOC(=O)c1ccc(N2C(=O)C(O)=C(C(C)=O)C2c2ccccc2)cc1 (stereo not drawn) | 0
CCN(CC)CCN1C(=O)c2oc3ccccc3c(=O)c2C1c1ccc(C)cc1 (stereo not drawn) | 0
Cc1ccc(-c2cnc(NC(=O)CCC(=O)N3CCCCC3)n2C)cc1 | 0
Cc1ccc(Cl)cc1NC(=S)NCc1cccn1C | 1 (active)
CCCCn1c(NC(=S)Nc2ccccc2)nc2ccccc21 | 0
CC1(C)CC(=O)C2=C(C1)NC(SCC(=O)Nc1ccccc1)=C(C#N)C2c1ccco1 (stereo not drawn) | 0
O=C(CSc1nc(-c2ccccc2)cc(=O)[nH]1)N1CCc2ccccc21 | 0
CCCCN(CCCC)C(=S)N/N=C/c1c(C)[nH]n(-c2ccccc2)c1=O | 1 (active)
CC(c1ccc(F)cc1)n1c(-c2ccc3ccccc3n2)n[nH]c1=S (stereo not drawn) | 0.5
N#Cc1nc(COc2ccccc2)oc1N1CCN(c2cccc(Cl)c2)CC1 | 0
COc1ccc(C)cc1NC(=O)C(=O)NNC(=O)c1ccco1 | 1 (active)
CCCn1c(C)cc(/C=C(\C#N)C(=O)OCC(=O)Nc2cccc(OC)c2)c1C | 1 (active)
COc1ccc(C(OC(=O)c2cccs2)C(=O)NCC2CCCO2)cc1 (stereo not drawn) | 0
Clc1ccc(Cc2ccc(SCc3ccccc3)nn2)c(Cl)c1 | 0

Compound | manual score
CN1CCN(c2ccccc2NS(=O)(=O)c2ccc3c(c2)CCN3C(=O)C2CCC2)CC1 | -1 (active)
CCOC(=O)C(C)Sc1nc2c(cnn2-c2ccc(C)cc2)c(=O)[nH]1 (stereo not drawn) | 0
CCCc1cc(-c2n[nH]c(=S)n2Cc2ccccc2)cs1 | 0
O=C(COc1ccc2ccccc2c1CN1CCOCC1)N1CCc2ccccc21 | -1 (active)
CCOC(=O)C1CCCN(C(=O)c2cc(-c3ccccc3)on2)C1 (stereo not drawn) | 0
CN(Cc1ccccc1)C(=S)NC(=O)C1CCCCC1 | 0
COc1ccc(-c2nnc(NC(=O)c3ccc(S(=O)(=O)N4CCc5ccccc5C4)cc3)o2)cc1 | 0
COc1cc(NC(=O)CCn2c(=O)[nH]c3ccsc3c2=O)cc(OC)c1 | 0
Cc1ccc(-n2[nH]c(C)c(/C=N/c3ccccn3)c2=O)cc1 | 0
CCC1(c2ccc(Cl)cc2)NC(=S)N(c2ccccc2)N1 (stereo not drawn) | 1 (active)
O=C(NC(=S)Nc1cccc(Cl)c1N1CCCC1)c1ccc(-c2cccc([N+](=O)[O-])c2)o1 | 0
COc1cc(OC)cc(C(=O)Nc2nc(-c3ccccc3)c(-c3ccccc3)o2)c1 | 0
Cc1cccc(S(=O)(=O)NC(Cc2c[nH]c3ccccc23)C(=O)O)c1 (stereo not drawn) | 0
O=C(NN=C(Cc1ccccc1)Cc1ccccc1)c1ccc(F)cc1 | 1 (active)
CNC(=S)N/N=C(\C)c1ccc(Cl)s1 | 1 (active)
Cc1ccc(OCC(=O)NC(=S)Nc2cccc(C)n2)cc1 | 0
CCCCCn1c(NCc2ccco2)nc2ccccc21 | -1 (active)
COc1ccc(NC(=O)COC(=O)CC23CC4CC(CC(C4)C2)C3)c([N+](=O)[O-])c1 | 0
CCN(CC)CCCN1C(=O)c2oc3ccccc3c(=O)c2C1c1cccs1 (stereo not drawn) | 1 (active)
COc1cc2c(C(=O)N3CCN(C4CCCCC4)CC3)cn(CC(C)C)c(=O)c2cc1OC | -1 (active)
COc1ccc(Nc2nc(N)nc(CSc3nnc(C)s3)n2)cc1 | 0
CCCOc1cccc(C(=O)NC(=S)Nc2cccc(C(F)(F)F)c2)c1 | 0
COc1ccc(CC(=O)Nc2cc(=O)n(C)c(=O)n2C)cc1 | 0
CCC1=NN(C(=O)c2cccc(Br)c2)C(O)(c2ccc(Br)cc2)C1 (stereo not drawn) | 0
O=C(CSc1nnnn1-c1cccc2c1CCCC2)NC1CCCC1 | -0.5
Cc1oc(-c2cccc(Cl)c2)nc1CN1CCCC(C(=O)NCc2ccco2)C1 (stereo not drawn) | -1 (active)

Compound | manual score
O=c1[nH]c(SCc2ccccc2Cl)nc2c1CCCC2 | 0
Fc1ccc(NC(=S)NCc2ccccc2Cl)cc1 | 1 (active)
COc1cccc(CNc2nc3ccccc3n2CCN2CCCCC2)c1OC | -1 (active)
O=C(C1CCN(S(=O)(=O)c2cccc3cccnc23)CC1)N1CC=C(c2ccccc2)CC1 | -1 (active)
O=C(NC(Nc1nc2ccc([N+](=O)[O-])cc2s1)(C(F)(F)F)C(F)(F)F)c1ccccc1 | 1 (active)
Cc1ccccc1CNS(=O)(=O)c1ccc2c(c1)OCCO2 | -1 (active)
COc1ccc(C(=O)NNC(=S)NC(=O)c2ccco2)cc1 | 1 (active)
COc1cccc(N(CC(=O)Nc2cccc(C(C)=O)c2)S(C)(=O)=O)c1 | 0
C/C(CC(=O)NC(C)C)=N\NC(=O)COc1cc(C)c(Br)cc1Br | 1 (active)
O=C(NC(NC(=S)Nc1ccc(Cl)cc1Cl)C(Cl)(Cl)Cl)c1cccc([N+](=O)[O-])c1 (stereo not drawn) | 1 (active)
COC(=O)c1sc(N2C(=O)C(O)=C(C(=O)c3ccc(C)o3)C2c2ccc(F)cc2)nc1C (stereo not drawn) | 0
COCCCN(C(=S)Nc1cccc(Cl)c1)C(C)c1ccncc1 (stereo not drawn) | 0
Cc1cccc2c(=O)cc(C)n(CC(=O)N3CCCCC3)c12 | 0
CC1CCc2nn(CC(=O)N3CCN(C(=O)c4ccco4)CC3)cc2C1 (stereo not drawn) | 0
N#C/C(=N\Nc1ccc(Cl)cc1)C(=O)c1ccccc1 | -1 (active)
COc1ccc(C(=O)Nc2ccc(Oc3ncnc4sc(-c5ccccc5)cc34)cc2)cc1OC | 0
Cc1ccc(C2CC2c2n[nH]c(=S)n2-c2ccc(C)cc2)cc1 (stereo not drawn) | 0
C/C(=N\NC(=S)NC(C)C)c1ccc(Cl)s1 | 1 (active)
CC(=O)/C(=N\Nc1ccc(Cl)cc1Cl)Sc1cccc2cccnc12 | 0
CCC(/C=N/NC(=O)C1COc2ccccc2O1)CC (stereo not drawn) | 1 (active)
CC1CCCC(n2c(=S)[nH]c3ccccc3c2=O)C1C (stereo not drawn) | 3
CCOC(=O)C(Cc1ccccc1)NC(=O)Cn1nnc(-c2ccccc2)n1 (stereo not drawn) | 1 (active)
CN(C)CCNC(=O)c1cc2c(s1)-c1ccccc1OC2 | 0
CCCCn1c(SCC(=O)/C(C#N)=C(\C)N)nc2ccccc2c1=O | 0.5
Cc1c(C#N)c2ncn(CC#N)c(=O)c2n1-c1ccccc1 | 0
Cc1ccc(S(=O)(=O)N2CCN(C)CC2)cc1-c1nnc2c3ccccc3c(C)nn12 | 0

Compound | manual score
Cc1ccc(NC(=O)COn2nnc3ccc(S(=O)(=O)N(C)C)cc32)cc1F | 0
CCC/C(=N/NC(=O)c1cccc(Cl)c1)c1ccccc1 | 0
COc1cccc(NC(=O)Cn2cc(C#N)c3ccccc32)c1 | 1 (active)
CC(C)(C)CC(C)(C)NCC(O)COc1c(F)cc(Br)cc1F (stereo not drawn) | -1 (active)
COc1cccc(-c2cc(C(=O)NC3CCCC3)no2)c1 | 0
CC(C)c1nc(=S)n(-c2ccccc2)[nH]1 | 0
Cc1cccc(NC(=S)NC(=O)c2ccco2)n1 | 1 (active)
Cc1cccc(C)c1NC(=O)C(NC(=O)c1ccccn1)c1ccc([N+](=O)[O-])cc1 (stereo not drawn) | 0
Fc1cc(Br)ccc1NC(=S)NCCc1ccccc1 | 0
Cc1ccc(C(=O)N/N=C/C2=Cc3ccccc3OC2C)cc1 (stereo not drawn) | 0
CCOn1c(=O)c(-c2cccs2)[n+]([O-])c2ccccc21 | 3
CCCC(=O)NC(c1cccs1)c1cc([N+](=O)[O-])c2cccnc2c1O (stereo not drawn) | 0
CC(C)=CCC(C)(C)CNC(=O)NC1CCCCC1 | 1 (active)
Clc1ccc2c(c1)-c1nnc(Br)n1-c1ccccc1S2 | -1 (active)
Cc1[nH]n(-c2ccccc2)c(=O)c1N=Nc1nccs1 | 1 (active)
CCCCn1nc(C(=O)N2CCc3ccccc32)c2ccccc2c1=O | -1 (active)
CC(C)(C)c1csc(NC(=O)c2ccc3nccnc3c2)n1 | 0
Cc1ccc(C(=O)Nc2cnc3ccccn3c2=O)cc1 | 0
Cc1cccc(NC(=S)NNC(=O)c2csc(C(C)C)c2)c1 | 1 (active)
Cc1ccc(C(=O)NC(=S)Nc2ccccc2C(F)(F)F)cc1 | 1 (active)
COc1cc(NC(=O)c2ccc(C)cc2)c(OC)cc1NC(=O)CN1CCCCC1 | 0
C=CCn1c(=O)c2c(C)c(C)sc2n2c(Nc3ccc(OC)cc3)nnc12 | -0.5
CC(C)c1ccc(-n2cccc2/C=C2/C(=N)N3C=CSC3=NC2=O)cc1 | 0
COc1ccc2c(c1)Sc1ccccc1N2CCN(C)C | -1 (active)
COc1ccc(CNC(=O)C(C#N)c2nc3ccccc3nc2N2CCCC2)cc1 (stereo not drawn) | 3
